3T3 cytotox: kills NIH 3T3 cells; 94,000 tested, 4.3% active; AID 1345082; Potency, µM (top dose mostly 96.7 µM), most hits filed as inhibitors; NIH 3T3 viability, CellTiter-Glo ATP luminescence, 48-72 h; also: nearly all actives have a fitted effect of over 55% in size
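First NIH 3T3 cells are plated at 400 cells/well; next compound is pinned in; then plates incubate 48 or 72 hr at 37 °C; finally CellTiter-Glo is added and luminescence read after 10 min.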
hNpr1 antagonist: antagonists of human natriuretic peptide receptor Npr1. P16066. HEK293 hNpr1 GloSensor cGMP, ANP-stimulated luminescence. Potency, µM (highest dose often 46.3 µM), actives largely listed as inhibitors. 76,000 tested, 1.6% active. AID 1347048; calls by dose curve; also: nearly all actives have a fitted effect of over 60% in size
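Compound pre-incubated 30 min at room temperature on GloSensor-loaded HEK293 cells stably carrying hNpr1 and the pGS-40F cGMP biosensor. Stimulation uses hNppA at 0.1 nM final; luminescence is taken at baseline and 20 min post-agonist.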
GPT2 inh: inhibitors of human GPT2 alanine aminotransferase; Potency, µM (highest dose often 57.7 µM), most hits filed as inhibitors; 100,000 tested, 0.25% active; Recombinant GPT2, coupled pyruvate oxidase/HRP Amplex Red fluorescence; Q8TD30; also: nearly all actives have a fitted effect of over 60% in size
Target sequence (Q8TD30 whole entry, looked up): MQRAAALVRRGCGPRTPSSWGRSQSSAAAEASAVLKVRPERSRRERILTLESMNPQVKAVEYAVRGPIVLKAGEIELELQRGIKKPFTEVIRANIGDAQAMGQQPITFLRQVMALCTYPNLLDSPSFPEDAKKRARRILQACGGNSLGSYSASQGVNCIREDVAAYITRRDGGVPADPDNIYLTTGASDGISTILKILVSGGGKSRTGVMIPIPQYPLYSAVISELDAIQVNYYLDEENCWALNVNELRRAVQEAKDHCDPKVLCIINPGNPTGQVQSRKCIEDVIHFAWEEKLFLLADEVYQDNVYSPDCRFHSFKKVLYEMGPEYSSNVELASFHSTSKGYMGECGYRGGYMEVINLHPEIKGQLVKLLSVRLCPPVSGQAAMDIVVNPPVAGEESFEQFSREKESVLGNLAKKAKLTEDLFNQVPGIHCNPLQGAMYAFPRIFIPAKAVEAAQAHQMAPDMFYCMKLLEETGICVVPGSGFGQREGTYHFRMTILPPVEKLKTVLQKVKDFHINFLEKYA
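Inhibition is scored from Amplex Red fluorescence generated when pyruvate oxidase and HRP act on pyruvate released by GPT2. Reactions contain 10ng/uL enzyme, 250uM a-KG and 2mM L-alanine and run 30 min at room temperature.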
FLuc inh: blocks purified firefly luciferase enzyme activity | purified P. pyralis luciferase, luminescence, biochemical | P08659 | Potency, µM (highest dose often 115 µM), most hits filed as inhibitors | 76,000 tested, 2.5% active | AID 1347043; also: nearly all actives have a fitted effect of over 65% in size
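Luminescence read by CCD imager after adding enzyme (10nM final) to wells holding compound, titrated in qHTS. Substrates 10uM each D-luciferin and ATP; buffer 50mM Tris acetate pH 7.5, 10mM Mg acetate, Tween-20, BSA.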
HEK cytotox: cytotoxic compounds in HEK 293 cells; HEK 293 viability, ATP luminescence (CellTiter-Glo), 48-72 h; Potency, µM (titrated, usually from 115 µM), most hits filed as inhibitors; 94,000 tested, 6.6% active; also: nearly all actives have a fitted effect of over 60% in size
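ATP-coupled CellTiter-Glo luminescence served as viability read-out, recorded 10 min after reagent addition at room temperature. HEK 293 cells, 250 cells/well, had been incubated with pintool-transferred compound for 48 or 72 hr at 37 degree Celsius.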
Of the large screens only hits and unclear results are named; the others gave an inactive call; ! = not confirmed by another sample. Sampled rows, rich in hits. Any-hit rate of the full collection: about 10%. Unless noted, calls follow the shape of the dose curve; as a rule, active = well fitted curve in the direction sought with a large enough effect; inconclusive = small, poorly fitted or top-dose-only effect, or another doubt; inactive = no such curve, though single readings can be large; an effect the other way counts as inactive or inconclusive.

COc1ccccc1-c1ccc2c(n1)CN(Cc1ccccc1C)C(=O)CO2	HEK cytotox inconclusive
O=C1CC2(CCN(Cc3ccc(C(F)(F)F)cc3)CC2)Oc2ccccc21	3T3 cytotox inconclusive, hNpr1 antagonist inconclusive, HEK cytotox 25µM
COc1ccccc1-c1cc(C(=O)NCc2cccnc2)nn2cnnc12	none (no result: hNpr1 antagonist, FLuc inh)
O=C1Cc2c(-c3ccc4c(c3)OCO4)n[nH]c2CN1CC1CCOCC1	3T3 cytotox 10µM
CC1=C[C@@H](CNC(=O)CCC(=O)O)[C@H](C(C)C)C[C@H]1CC(=O)N1CCN(c2ccccn2)CC1	GPT2 inh inconclusive
COc1cc(Cl)cc(CN2CCC(O)(c3ccccc3)CC2)c1OC	3T3 cytotox inconclusive
O=C1NC(=NC2CCCCC2)C2(CCN(CC3CC3)CC2)N1c1cc(F)cc(F)c1	3T3 cytotox inconclusive (no result: hNpr1 antagonist, FLuc inh)
COCCNC(=O)c1nc(-c2cccc(C(F)(F)F)c2)c2cnccn12	HEK cytotox inconclusive
CN1CCN(Cc2ccc(Nc3cnc4ccc(N5CCOCC5)nn34)cc2)CC1	GPT2 inh inconclusive, HEK cytotox inconclusive
COc1ccc(S(=O)(=O)NCC2Cn3cccc3C(=O)N2C)cc1 (stereo not drawn)	none
COc1cccc(CN2C(=O)OC3(CCN(C(=O)c4ccn(C)n4)CC3)C2(C)c2cccnc2)c1 (stereo not drawn)	3T3 cytotox 35µM
NCc1cccc(-c2cccc(C(F)(F)F)c2)c1	3T3 cytotox 79µM, HEK cytotox inconclusive (no result: hNpr1 antagonist, FLuc inh)
COc1ccccc1-c1cccc(CN2CCCC(C(=O)N(C)C)C2)c1 (stereo not drawn)	3T3 cytotox inconclusive, HEK cytotox inconclusive (no result: hNpr1 antagonist, FLuc inh)
CCCn1ccc2oc(C)c(C(=O)NCc3ccc(CC)cc3)c2c1=O	3T3 cytotox inconclusive, GPT2 inh inconclusive, FLuc inh inconclusive, HEK cytotox inconclusive
CC(C)c1cc(C2CCCN2C(=O)CCc2cc3n(n2)CCCNC3)no1 (stereo not drawn)	none
CN1CCCC1CCNc1nccc(-c2cnn(-c3ccc(F)cc3)c2)n1 (stereo not drawn)	3T3 cytotox inconclusive, FLuc inh inconclusive, HEK cytotox 44.7µM
CC1Oc2ccc(NC(=O)c3ccccc3Cl)cc2CN(Cc2ccc3c(c2)OCO3)C1=O (stereo not drawn)	3T3 cytotox inconclusive, HEK cytotox inconclusive
Cc1ccc2nc(C3CCCN(Cc4cccc(-c5cccnc5)c4)C3)[nH]c(=O)c2c1 (stereo not drawn)	3T3 cytotox inconclusive, HEK cytotox 31.6µM!
Cc1ccc(-c2cc(-c3cccnc3)nc3c(C)noc23)c(C)c1	3T3 cytotox inconclusive, GPT2 inh inconclusive, FLuc inh inconclusive, HEK cytotox 79µM
O=C(Nc1cccc(-c2nnc3n2CCCC3)c1)c1cc(F)cc(F)c1	3T3 cytotox inconclusive
COc1ccc(-c2cc(-c3ccc4cn[nH]c4c3)cn3cncc23)cc1	3T3 cytotox 79.4µM, FLuc inh inconclusive, HEK cytotox 70.8µM
O=C(c1ccc2nc(-c3ccccc3)cn2c1)N1CCOC(C(F)(F)F)C1 (stereo not drawn)	none
O=C1CCCCC(Cc2ccccc2)(C(=O)Nc2ccc(F)cc2)N1 (stereo not drawn)	none
OC1(CNCc2cccnc2-n2cncn2)CCNC1 (stereo not drawn)	GPT2 inh inconclusive
COc1cccc(-c2ccc(CN3CCCC(NC(=O)Nc4ccccc4)C3)cc2)c1 (stereo not drawn)	3T3 cytotox 22µM, HEK cytotox inconclusive (no result: hNpr1 antagonist, FLuc inh)
CC1(C)N=C(c2ccccc2)C(=O)N1CC(N)=O	none
Cc1nn2c(c1-c1ccccc1C(C)C)N(Cc1ccc(F)cc1)CCC2	3T3 cytotox 28.2µM, HEK cytotox 50.1µM
CNC(=O)c1cc(C)nc2onc(C3CCCN(C(=O)C4CCCCC4)C3)c12 (stereo not drawn)	none (no result: hNpr1 antagonist, GPT2 inh, FLuc inh)
Cc1nn(-c2ccccc2)c(C)c1[C@@H]1C=C[C@@H](NC(=O)c2ccco2)C1	3T3 cytotox inconclusive, hNpr1 antagonist 35.5µM, HEK cytotox inconclusive
CNC(=O)c1cc(C2CC2)nc2onc(C3CCCN3[S+](C)(=O)[O-])c12 (stereo not drawn)	none (no result: hNpr1 antagonist, GPT2 inh, FLuc inh)
COc1ccc(CNC(=O)c2noc(-c3ccc(C)cc3)n2)cc1OC	3T3 cytotox inconclusive, hNpr1 antagonist 13µM, FLuc inh inconclusive, HEK cytotox inconclusive
Cn1nccc1-c1ccc2ncn(Cc3ccccn3)c(=O)c2n1	3T3 cytotox inconclusive
CN(C(=O)c1ccc(F)cc1)C1CCCc2ccccc21 (stereo not drawn)	3T3 cytotox inconclusive, FLuc inh inconclusive, HEK cytotox 100µM
O=C(NCc1cccnc1)c1ccc2oc(-c3ccc(C(F)(F)F)cc3)nc2c1	3T3 cytotox inconclusive, hNpr1 antagonist inconclusive, HEK cytotox 11µM
Cc1ccc(-n2c(C3CCN(C(=O)Cc4ccccc4)CC3)n[nH]c2=O)cc1	3T3 cytotox inconclusive
COc1ccc(CC(=O)N2CCN(c3ccnc4ccnn34)CC2)cc1	3T3 cytotox inconclusive, HEK cytotox inconclusive (no result: hNpr1 antagonist, FLuc inh)
O=C(NCc1ccc(N2CCOCC2)cc1)c1cccc2c1CCN2C(=O)c1ccccc1	FLuc inh 39.8µM
O=C(COc1ccccc1)NCCn1cccc1-c1nc(-c2ccc3c(c2)OCO3)no1	FLuc inh inconclusive
O=C(CCc1ccccc1)N1CCN(c2cc(-c3cccs3)[nH]n2)CC1	3T3 cytotox inconclusive, HEK cytotox inconclusive
COc1ncc(-c2cc(C(=O)NCc3cccnc3)c3c(c2)N(C)CCO3)cn1	3T3 cytotox 44.7µM
CCc1cccc(NC(=O)C2CCN(C(=O)c3ncn4c3COC(c3ccc(OC)cc3)C4)CC2)c1 (stereo not drawn)	FLuc inh inconclusive
COc1cccc(C(=O)N2CCN(C(=O)c3nc4cccnc4n(C4CC4)c3=O)CC2)c1	none (no result: hNpr1 antagonist, FLuc inh)
O=C(c1ccc(C(F)(F)F)cc1)N1CCCC(C(=O)N2CCC(N3Cc4cccn4C3=O)CC2)C1 (stereo not drawn)	HEK cytotox inconclusive (no result: hNpr1 antagonist, FLuc inh)
O=C(NC1CCCCC1)c1nc2sccn2c1-c1ccc(C(F)(F)F)cc1	3T3 cytotox 40µM, HEK cytotox inconclusive (no result: hNpr1 antagonist, FLuc inh)
c1cc(-c2noc([C@@H]3Cc4nc[nH]c4CN3CC3CCCCC3)n2)ccn1	3T3 cytotox 79.4µM, HEK cytotox inconclusive
COC(=O)c1ccc2nc(CO[C@H]3CN(Cc4ccc(OC)nc4)C[C@H]3F)[nH]c2c1	none
Cn1nc(C(=O)N2CCCN(c3cc(-c4ccccc4)[nH]n3)CC2)c2ccccc21	3T3 cytotox inconclusive, GPT2 inh inconclusive, HEK cytotox 28.2µM
Cc1cn2nc(C(=O)N3CCN(C(=O)c4ccc(C)s4)CC3)cc2c(=O)[nH]1	none
CNC(=O)c1cc(-c2ccc(F)cc2OC)cc2c1OCCN2Cc1cccnc1	3T3 cytotox inconclusive, HEK cytotox inconclusive
COc1ccc(Cl)cc1-c1cc2c(cn1)CN(Cc1cccnc1)CCN2	3T3 cytotox inconclusive, HEK cytotox inconclusive
CCN1CCCC(c2nc3ccc(F)cc3c(=O)[nH]2)C1 (stereo not drawn)	none
COc1ccc(C(=O)N2CCC(n3c(C)cnc3-c3ccccc3)CC2)c(OC)c1	HEK cytotox inconclusive
COc1cccc(CN2Cc3nc(-c4ccccc4)ccc3OCC2=O)c1	3T3 cytotox inconclusive, HEK cytotox 79µM
